Experimental data published in PubChem BioAssay AID1159580 (chemical genetic matrix, 2015).
The whole screen tested about 5,500 compounds, of which about 2,000 (36%) were called active. Another 18% or so got no clear call; they are omitted. Cut-off read from the data, not from the text of the source: active = normalized growth mostly below about 0.91 (no sharp cut-off); inconclusive = no clear call, values can overlap the other calls; inactive = mostly above about 0.92. The list shows a part of the results.

Assay: chemical genetic growth profiling, strain panel (AID 1159580);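 note: tested at 20 µM; growth read once vehicle control cultures reached saturation at 30 °C; 1 = growth at the plate median or of vehicle wells; lower values mean less growth of the strain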
Details: S. cerevisiae deletion strains, growth OD
[1] = locus YAL040C, strain CLN3, active compounds read low
[2] = locus YCL061C, strain MRC1 (second series), active compounds read low
[3] = locus YDR363W, strain ESC2, active compounds read low
[4] = locus YER002W, strain NOP16, active compounds read low
[5] = locus YNL153C, strain GIM3, active compounds read low
[6] = locus YNL175C, strain NOP13, active compounds read low
[7] = locus YNL197C, strain WHI3, active compounds read low
[8] = locus YNL224C, strain SQS1, active compounds read low
[9] = locus YOR083W, strain WHI5 (second series), active compounds read low

Measured: normalized growth

Nc1ncnc2c1ncn2[C@@H]1O[C@H](CO)[C@H](O)C1O (some centres not stated)
inactive: [1] 0.999 | [2] 0.998 | [3] 1.01 | [4] 1.01 | [5] 1.04 | [6] 1.02 | [7] 1.02 | [8] 1.02 | [9] 1.07

Nc1ncnc2c1ncn2[C@@H]1O[C@H](COP(=O)(O)OP(=O)(O)OP(=O)(O)OP(=O)(O)OC[C@@H]2O[C@H](n3cnc4c(N)ncnc43)C(O)[C@@H]2O)[C@H](O)C1O (some centres not stated)
inactive: locus YAL013W, strain DEP1, active compounds read low 1 | [1] 1.01 | [2] 0.992 | [3] 1.04 | [4] 1.03 | locus YGR229C, strain SMI1, active compounds read low 1.03 | locus YMR307W, strain GAS1, active compounds read low 1.03 | [5] 0.993 | [6] 0.997 | [7] 0.974 | [8] 1 | [9] 0.996 | locus YPL241C, strain CIN2, active compounds read low 0.999
